Source: the antibiotic and cytotoxicity screens of Wong et al. (2023)
In all, about 39,000 compounds went through this assay and about 1,500 (3.8%) were called active. Only a selection was taken, and actives are over-represented in it overall.

test system: HSkMC (human skeletal muscle cells); experiment: cytotoxicity call (relative viability < 0.9); details: 10 µM

Structure (SMILES) | cytotoxicity call
C[C@H]1CN([C@@H](C)CO)C(=O)c2cccc(NS(C)(=O)=O)c2O[C@@H]1CN(C)S(=O)(=O)c1ccccc1 | inactive
Cl.N=c1ccn2c(n1)OC1C(O)C(CO)OC12 (stereo not given) | inactive
COCC#Cc1cnc2c(c1)C(=O)N([C@@H](C)CO)C[C@@H](C)[C@@H](CN(C)C(=O)CN1CCOCC1)O2 | inactive
C[C@H](CO)N1C[C@H](C)[C@H](CN(C)Cc2ccc(C(F)(F)F)cc2)Oc2ccc(NC(=O)Cn3cnnn3)cc2CC1=O | inactive
C[C@H](CO)N1C[C@H](C)[C@@H](CN(C)C(=O)Nc2ccc(F)cc2)Oc2ccc(NC(=O)Nc3cccc4ccccc34)cc2CC1=O | inactive
C[C@H]1CN([C@@H](C)CO)C(=O)c2cccc(NS(=O)(=O)c3ccc(Cl)cc3)c2O[C@@H]1CN(C)Cc1ccc(-c2ccccc2)cc1 | inactive
O=C(C[C@@H]1CC=CC[C@@H](NC(=O)OCC2c3ccccc3-c3ccccc32)C(=O)OC[C@@H](Cc2ccccc2)NC1=O)N[C@@H](CO)Cc1ccccc1 | inactive
C[C@@H]1CCCCO[C@H](CN(C)CC2CCCCC2)[C@H](C)CN([C@H](C)CO)C(=O)c2cc(NC(=O)Nc3ccc(F)cc3)ccc2O1 | active
CNC(=O)C[C@H]1CC[C@@H]2[C@H](COC[C@H](O)CN2C(=O)c2ccccn2)O1 | inactive
C[C@@H]1CN([C@H](C)CO)C(=O)c2c(c3ccccc3n2C)-c2ccccc2CO[C@@H]1CN(C)Cc1ccc(-c2ccccc2)cc1 | inactive
C[C@H](CO)N1C[C@H](C)[C@@H](CN(C)Cc2ccc(C(F)(F)F)cc2)OCCCC[C@H](C)Oc2ccc(NC(=O)Nc3ccc4c(c3)OCO4)cc2C1=O | inactive
C=C(C)CCn1cccc1C(C)=O | inactive
Cc1ccc(S(=O)(=O)Nc2ccc3c(c2)C(=O)N([C@H](C)CO)C[C@H](C)[C@H](CN(C)Cc2ccncc2)OCCCC[C@H](C)O3)cc1 | inactive
N[C@H]1CCCN(c2ncccn2)C1 | inactive
CC(C)(C)OC(=O)C[C@@H]1CC=CC[C@@H](CC(=O)N[C@@H](CO)Cc2ccccc2)C(=O)N[C@@H](C(C)(C)C)COC1=O | inactive
C[C@@H]1CN([C@@H](C)CO)C(=O)c2cc(NC(=O)Nc3ccccc3)ccc2O[C@@H]1CN(C)Cc1ccc(-c2ccccc2)cc1 | active
Cc1ccc(S(=O)(=O)N(C)C[C@H]2Oc3ccc(NS(C)(=O)=O)cc3CC(=O)N([C@@H](C)CO)C[C@@H]2C)cc1 | inactive
CC1(C)OC2CC3C4CCC5=CC(=O)C=CC5(C)C4C(O)CC3(C)C2(C(=O)CO)O1 (stereo not given) | inactive
C[C@@H]1CCCCO[C@@H](CN(C)C(=O)Nc2ccc(C(F)(F)F)cc2)[C@@H](C)CN([C@H](C)CO)C(=O)c2cc(NC(=O)Nc3cccc4ccccc34)ccc2O1 | inactive
N#Cc1cc(F)cc(Oc2ccc(S(=O)(=O)C(F)F)c3c2CC(F)(F)[C@@H]3O)c1.N#Cc1cc(F)cc(Oc2ccc(S(=O)(=O)C(F)F)c3c2CC(F)(F)[C@H]3O)c1 | inactive
Cc1noc(C)c1NC(=O)Nc1cccc2c1O[C@H](CN(C)Cc1ccc(Oc3ccccc3)cc1)[C@@H](C)CN([C@@H](C)CO)C2=O | inactive

Structure (SMILES) | cytotoxicity call
Cc1ccsc1[C@@H](O)CN | inactive
COc1ccc2c3c([nH]c2c1)[C@@H](CO)N(CC1CCCCC1)C[C@]13CCN(CC1)C(=O)Nc1cccc(c1)F | active
C[C@H](CO)N1C[C@H](C)[C@@H](CN(C)C(=O)Nc2ccc(F)cc2)OCCCC[C@H](C)Oc2ccc(NC(=O)Cc3ccccc3)cc2C1=O | inactive
C[C@@H]1CN([C@@H](C)CO)C(=O)Cc2cc(NC(=O)Nc3ccc(C(F)(F)F)cc3)ccc2O[C@@H]1CN(C)CC1CCCCC1 | inactive
C[C@H]1CN([C@@H](C)CO)C(=O)c2cc(NC(=O)NC3CCCCC3)ccc2O[C@@H]1CN(C)Cc1ccc(-c2ccccc2)cc1 | inactive
CC(C)Nc1ncnc(N)c1[N+](=O)[O-] | inactive
Cc1noc(C)c1S(=O)(=O)Nc1cccc2c1O[C@H](CN(C)S(=O)(=O)c1ccccc1)[C@H](C)CN([C@@H](C)CO)C2=O | inactive
COc1ccc(CN(C)C[C@@H]2OCCCC[C@H](C)Oc3ccc(NC(=O)Nc4cccc5ccccc45)cc3C(=O)N([C@H](C)CO)C[C@@H]2C)cc1 | inactive
COc1ccc(NC(=O)N(C)C[C@H]2Oc3c(NC(=O)C4CC4)cccc3C(=O)N([C@@H](C)CO)C[C@@H]2C)cc1 | inactive
C[C@@H]1CN([C@H](C)CO)C(=O)Cc2cc(NC(=O)CCCN(C)C)ccc2O[C@H]1CN(C)Cc1ccc(Oc2ccccc2)cc1 | inactive
CC(C)c1c(O)ccc2c1CCC1C(C)(C)CCCC21C (stereo not given) | inactive
COc1c(O)cc(O)cc1O | inactive
C[C@H]1CN([C@@H](C)CO)C(=O)c2cccc(NC(=O)Nc3ccccc3)c2O[C@H]1CN(C)C(=O)Nc1cccc2ccccc12 | inactive
C[C@H](CO)N1C[C@H](C)[C@H](CN(C)Cc2ccc(C(=O)Nc3ccccc3N)cc2)Oc2ccc(NC(=O)Cc3cn(C)c4ccccc34)cc2CC1=O | active
CC(C)n1c(C=CC(O)CC(O)CC(=O)[O-])c(-c2ccc(F)cc2)c2ccccc21.[Na+] (stereo not given) | inactive
Cc1noc(C)c1S(=O)(=O)Nc1ccc2c(c1)C(=O)N([C@H](C)CO)C[C@@H](C)[C@@H](CN(C)CC1CCCCC1)OCCCC[C@@H](C)O2 | inactive
Cc1noc(C)c1NC(=O)Nc1ccc2c(c1)C(=O)N([C@@H](C)CO)C[C@H](C)[C@H](CN(C)S(=O)(=O)c1ccc(F)cc1)OCCCC[C@@H](C)O2 | inactive
O=C(CCCCCCC(=O)Nc1ccc([C@@H]2O[C@H](CSc3ccncc3)C[C@H](c3ccccc3)O2)cc1)NO | inactive
COc1ccc(S(=O)(=O)Nc2ccc3c(c2)CC(=O)N([C@H](C)CO)C[C@H](C)[C@H](CN(C)Cc2ccc(Cl)c(Cl)c2)O3)cc1 | active
C[C@H](CO)N1C[C@H](C)[C@H](CN(C)Cc2ccc(C(F)(F)F)cc2)Oc2ccc(NC(=O)Nc3ccc(F)cc3)cc2C1=O | inactive
C[C@@H]1CN([C@H](C)CO)C(=O)c2cc(NC(=O)CCCN(C)C)ccc2O[C@H]1CN(C)S(=O)(=O)c1ccccc1 | inactive

Structure (SMILES) | cytotoxicity call
CC1(C)CC(=O)c2c(C(F)(F)F)nn(-c3ccc(C(N)=O)c(N[C@H]4CC[C@H](OC(=O)CN)CC4)c3)c2C1 | active
O=C(C[C@@H]1CC=CC[C@H](NC(=O)OCC2c3ccccc3-c3ccccc32)C(=O)O[C@H](c2ccccc2)CNC1=O)N[C@@H](CO)Cc1ccccc1 | active
O=C1c2c(O)cccc2C(C2OC(CO)C(O)C(O)C2O)c2cc(CO)cc(O)c21 (stereo not given) | inactive
CO[C@H]1CN(C)C(=O)c2cc(NS(=O)(=O)CC(F)(F)F)ccc2OC[C@@H](C)N(Cc2ccccn2)C[C@H]1C | inactive
C[C@H](CO)N1C[C@H](C)[C@@H](CN(C)C(=O)c2cc(Cl)cc(Cl)c2)OCc2ccccc2-c2c(n(C)c3ccccc23)C1=O | active
COc1ccccc1CNC(=O)C[C@@H]1C[C@@H]2c3cc(NC(=O)c4ccc5c(c4)OCO5)ccc3O[C@@H]2[C@H](CO)O1 | inactive
Cc1ccc(S(=O)(=O)Nc2ccc3c(c2)C(=O)N([C@@H](C)CO)C[C@H](C)[C@H](CN(C)Cc2ccc(C(F)(F)F)cc2)O3)cc1 | inactive
C[C@@H]1CCCCO[C@H](CN(C)C(=O)Nc2ccc(F)cc2)[C@H](C)CN([C@@H](C)CO)C(=O)c2cc(NC(=O)NC3CCCCC3)ccc2O1 | inactive
Cc1ccc(S(=O)(=O)N(C)C[C@H]2Oc3ccc(NC(=O)Nc4cccc5ccccc45)cc3C(=O)N([C@H](C)CO)C[C@@H]2C)cc1 | inactive
C[C@H](CO)N1C[C@H](C)[C@H](CN(C)Cc2ccc(Cl)c(Cl)c2)Oc2ccc(NC(=O)Cc3ccccc3)cc2CC1=O | inactive
C[C@@H]1CN([C@@H](C)CO)C(=O)c2cccc(NS(C)(=O)=O)c2O[C@@H]1CN(C)Cc1ccc2c(c1)OCO2 | inactive
O=C(C[C@@H]1CC=CCC[C@@H](Cc2ccc(F)cc2)C(=O)OC[C@@H](Cc2c[nH]c3ccccc23)NC1=O)N[C@H](CO)Cc1ccccc1 | active
C[C@@H]1CN([C@@H](C)CO)C(=O)Cc2cc(NC(=O)CCCCCC(=O)Nc3ccccc3N)ccc2O[C@H]1CN(C)Cc1ccc(C(F)(F)F)cc1 | inactive
C[C@@H]1CCCCO[C@@H](CN(C)S(=O)(=O)c2ccccc2)[C@H](C)CN([C@H](C)CO)C(=O)c2cc(NS(=O)(=O)c3ccc(Cl)cc3)ccc2O1 | inactive
C[C@H](CO)N1C[C@H](C)[C@@H](CN(C)Cc2ccccc2)OCCCC[C@H](C)Oc2ccc(NC(=O)Nc3ccc(F)cc3)cc2C1=O | inactive
C[C@@H]1CN([C@@H](C)CO)C(=O)c2cccc(NC(=O)Nc3ccc4c(c3)OCO4)c2O[C@@H]1CN(C)Cc1ccc(-c2ccccc2)cc1 | active
CCCc1cc(-c2nc(-c3ccc(C)cc3)cs2)ccn1 | inactive
C[C@H]1CN([C@@H](C)CO)C(=O)c2cc(NC(=O)Cn3cnnn3)ccc2O[C@H]1CN(C)C(=O)Nc1ccccc1 | inactive
C[C@@H]1CCCCO[C@H](CN(C)Cc2ccc(C(F)(F)F)cc2)[C@@H](C)CN([C@H](C)CO)C(=O)c2cc(NC(=O)NC3CCCCC3)ccc2O1 | inactive
Cl.Cl.O=C1c2c(O)ccc(O)c2C(=O)c2c(NCCNCCO)ccc(NCCNCCO)c21 | active
